Among all 5,500 compounds or so, about 2,000 (36%) were called active. Inconclusive results (about 18%) are left out. No stated cut-off is given here; in the data, active means normalized growth mostly below about 0.91 (no sharp cut-off); inconclusive means no clear call, values can overlap the other calls; inactive means mostly above about 0.92. The list shows a part of the results.
Assay: chemical genetic growth profiling, strain panel (AID 1159580);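 further: tested at 20 µM; growth read once vehicle control cultures reached saturation at 30 °C; 1 = growth at the plate median or of vehicle wells; lower values mean less growth of the strain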
Settings: growth OD

Measured: normalized growth

C=CCC1(C(C)CCC)C(=O)N=C(S)NC1=O (configuration not stated)
inactive: S. cerevisiae deletion strains, locus YJR075W, strain HOC1, active compounds read low 1.04 | S. cerevisiae deletion strains, locus YKL009W, strain mrt4, active compounds read low 0.963 | S. cerevisiae deletion strains, locus YKL068W, active compounds read low 0.969 | S. cerevisiae deletion strains, locus YKL085W, strain MDH1 (second series), active compounds read low 0.983 | S. cerevisiae deletion strains, locus YKL085W, strain MDH1, active compounds read low 0.983 | S. cerevisiae deletion strains, locus YKL160W, strain elf1, active compounds read low 0.972 | S. cerevisiae deletion strains, locus YKL190W, strain CNB1, active compounds read low 0.992 | S. cerevisiae deletion strains, locus YKR001C, strain vps1, active compounds read low 0.993 | S. cerevisiae deletion strains, locus YKR026C, strain gcn3, active compounds read low 0.925 | S. cerevisiae deletion strains, locus YKR091W, strain srl3, active compounds read low 0.978 | S. cerevisiae deletion strains, locus YLL001W, strain dnm1, active compounds read low 0.942 | S. cerevisiae deletion strains, locus YLL026W, active compounds read low 0.994 | S. cerevisiae deletion strains, locus YLL041C, strain sdh2, active compounds read low 0.974 | S. cerevisiae deletion strains, locus YLR027C, strain aat2, active compounds read low 0.979 | S. cerevisiae deletion strains, locus YLR039C, strain RIC1, active compounds read low 0.891 | S. cerevisiae deletion strains, locus YLR058C, strain SHM2, active compounds read low 0.988 | S. cerevisiae deletion strains, locus YLR102C, strain apc9, active compounds read low 0.966 | S. cerevisiae deletion strains, locus YLR113W, strain HOG1, active compounds read low 0.977 | S. cerevisiae deletion strains, locus YLR221C, strain rsa3, active compounds read low 1 | S. cerevisiae deletion strains, locus YLR258W, strain gsy2, active compounds read low 0.967 | S. cerevisiae deletion strains, locus YLR262C, strain YPT6 (second series), active compounds read low 0.905 | S. cerevisiae deletion strains, locus YLR262C, strain YPT6, active compounds read low 0.853 | S. cerevisiae deletion strains, locus YLR268W, strain sec22, active compounds read low 0.992 | S. cerevisiae deletion strains, locus YLR320W, strain mms22, active compounds read low 1.01 | S. cerevisiae deletion strains, locus YLR330W, strain CHS5, active compounds read low 0.979 | S. cerevisiae deletion strains, locus YLR342W, strain FKS1 (second series), active compounds read low 0.916 | S. cerevisiae deletion strains, locus YLR342W, strain FKS1, active compounds read low 0.978 | S. cerevisiae deletion strains, locus YLR357W, strain rsc2, active compounds read low 0.978 | S. cerevisiae deletion strains, locus YLR370C, strain arc18, active compounds read low 0.99 | S. cerevisiae deletion strains, locus YLR371W, strain rom2, active compounds read low 0.957 | S. cerevisiae deletion strains, locus YLR384C, strain iki3, active compounds read low 0.944 | S. cerevisiae deletion strains, locus YLR418C, strain cdc73, active compounds read low 1.04 | S. cerevisiae deletion strains, locus YML016C, strain PPZ1, active compounds read low 0.994 | S. cerevisiae deletion strains, locus YML032C, strain rad52, active compounds read low 0.957 | S. cerevisiae deletion strains, locus YML120C, strain ndi1, active compounds read low 0.988 | S. cerevisiae deletion strains, locus YML124C, strain tub3, active compounds read low 0.981 | S. cerevisiae deletion strains, locus YMR058W, strain fet3, active compounds read low 0.977 | S. cerevisiae deletion strains, locus YMR078C, strain ctf18, active compounds read low 0.972 | S. cerevisiae deletion strains, locus YMR125W, strain sto1, active compounds read low 0.923 | S. cerevisiae deletion strains, locus YMR129W, active compounds read low 0.978 | S. cerevisiae deletion strains, locus YMR205C, strain PFK2, active compounds read low 0.965 | S. cerevisiae deletion strains, locus YMR223W, strain ubp8, active compounds read low 0.979 | S. cerevisiae deletion strains, locus YMR231W, strain pep5, active compounds read low 0.963 | S. cerevisiae deletion strains, locus YMR263W, strain SAP30, active compounds read low 1.01 | S. cerevisiae deletion strains, locus YMR307W, strain GAS1, active compounds read low 1.02 | S. cerevisiae deletion strains, locus YNL067W, strain RPL9B, active compounds read low 1.02 | S. cerevisiae deletion strains, locus YNL071W, strain lat1, active compounds read low 1 | S. cerevisiae deletion strains, locus YNL128W, strain TEP1, active compounds read low 1.01 | S. cerevisiae deletion strains, locus YNL153C, strain GIM3, active compounds read low 1.03 | S. cerevisiae deletion strains, locus YNL183C, strain NPR1, active compounds read low 0.929 | S. cerevisiae deletion strains, locus YNL209W, strain ssb2, active compounds read low 0.976 | S. cerevisiae deletion strains, locus YNL233W, strain BNI4, active compounds read low 1.03 | S. cerevisiae deletion strains, locus YNL248C, strain rpa49, active compounds read low 0.914 | S. cerevisiae deletion strains, locus YNL250W, strain rad50, active compounds read low 0.963 | S. cerevisiae deletion strains, locus YNL271C, strain bni1, active compounds read low 0.98 | S. cerevisiae deletion strains, locus YNL298W, strain CLA4, active compounds read low 0.978 | S. cerevisiae deletion strains, locus YNL307C, strain MCK1, active compounds read low 0.961 | S. cerevisiae deletion strains, locus YNL322C, strain KRE1 (second series), active compounds read low 0.969 | S. cerevisiae deletion strains, locus YNL322C, strain KRE1, active compounds read low 0.989 | S. cerevisiae deletion strains, locus YNR049C, strain mso1, active compounds read low 0.97 | S. cerevisiae deletion strains, locus YNR052C, strain pop2, active compounds read low 0.995 | S. cerevisiae deletion strains, locus YOL006C, strain TOP1, active compounds read low 1.06 | S. cerevisiae deletion strains, locus YOL012C, strain htz1 1.08 | S. cerevisiae deletion strains, locus YOL147C, strain pex11, active compounds read low 0.99 | S. cerevisiae deletion strains, locus YOR001W, strain rrp6, active compounds read low 0.952 | S. cerevisiae deletion strains, locus YOR061W, strain CKA2, active compounds read low 0.99 | S. cerevisiae deletion strains, locus YOR069W, strain VPS5, active compounds read low 0.974 | S. cerevisiae deletion strains, locus YOR070C, strain gyp1, active compounds read low 0.991 | S. cerevisiae deletion strains, locus YOR080W, strain dia2, active compounds read low 0.959 | S. cerevisiae deletion strains, locus YOR083W, strain WHI5, active compounds read low 0.976 | S. cerevisiae deletion strains, locus YOR106W, strain vam3, active compounds read low 0.941 | S. cerevisiae deletion strains, locus YOR136W, strain idh2, active compounds read low 0.993 | S. cerevisiae deletion strains, locus YOR144C, strain elg1, active compounds read low 0.991 | S. cerevisiae deletion strains, locus YOR184W, strain ser1, active compounds read low 0.949 | S. cerevisiae deletion strains, locus YOR231W, strain MKK1, active compounds read low 0.984 | S. cerevisiae deletion strains, locus YOR265W, strain rbl2, active compounds read low 0.976 | S. cerevisiae deletion strains, locus YOR270C, strain vph1, active compounds read low 0.912 | S. cerevisiae deletion strains, locus YOR290C, strain snf2, active compounds read low 0.996 | S. cerevisiae deletion strains, locus YOR316C, strain cot1, active compounds read low 0.981 | S. cerevisiae deletion strains, locus YPL051W, strain arl3, active compounds read low 0.979 | S. cerevisiae deletion strains, locus YPL055C, strain LGE1, active compounds read low 1.02 | S. cerevisiae deletion strains, locus YPL078C, strain atp4, active compounds read low 0.937 | S. cerevisiae deletion strains, locus YPL106C, strain sse1, active compounds read low 0.988 | S. cerevisiae deletion strains, locus YPL240C, strain hsp82, active compounds read low 0.97 | S. cerevisiae deletion strains, locus YPL241C, strain CIN2, active compounds read low 0.99 | S. cerevisiae deletion strains, locus YPL256C, strain CLN2, active compounds read low 0.996 | S. cerevisiae deletion strains, locus YPR119W, strain clb2, active compounds read low 0.99 | S. cerevisiae deletion strains, locus YPR141C, strain kar3, active compounds read low 0.977 | S. cerevisiae deletion strains, locus YPR163C, strain tif3, active compounds read low 0.985 | S. cerevisiae deletion strains, locus YPR167C, strain met16, active compounds read low 0.981 | S. cerevisiae deletion strains, strain wtn01, active compounds read low 0.98 | S. cerevisiae strains, strain wild type, active compounds read low 0.986

From PubChem BioAssay AID1159580 (chemical genetic matrix, 2015)
